Results: PubChem BioAssay
For some assays here: Potency and affinity values are given separately. The source made the active and inactive calls. Unless noted, how the calls were made is not given here.

Assays:
[1] = antimalarial activity against Dd2 strain (AID 2302;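 active means growth inhibition above 50% at the single 2 µM test dose, taken to imply half-maximal potency below 2 µM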;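 further: 0% = DMSO untreated growth and 100% = chloroquine plus artemisinin killed control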); conditions: P. falciparum Dd2 in RBCs, LDH growth readout, 72 h; at 2 µM; stronger effect = higher value
[2] = HepG2 cytotoxicity, primary screen, cytotoxicity control for P. falciparum antimalarial project, cell-based, ATP luminescence (AID 2303;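 active means inhibition above 50%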;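 further: 0% = DMSO wells and 100% = digitonin-killed cells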); conditions: HepG2 viability, 24-48 h, at 10 µM, stronger effect = higher value
[3] = target: L-lactate dehydrogenase (Plasmodium falciparum (isolate CDC / Honduras)) (UniProt Q27743); assay: PfLDH activity inhibition – cell lysate, 3D7 strain, counter-screen for P. falciparum growth inhibition project (AID 2304);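 further: 0% = vehicle and 100% = reference inhibitor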; conditions: P. falciparum 3D7 crude extract, LDH APAD/NBT absorbance; at 2 µM; stronger effect = higher value
L-lactate dehydrogenase (Plasmodium falciparum (isolate CDC / Honduras)), sequence (Q27743 whole entry, looked up): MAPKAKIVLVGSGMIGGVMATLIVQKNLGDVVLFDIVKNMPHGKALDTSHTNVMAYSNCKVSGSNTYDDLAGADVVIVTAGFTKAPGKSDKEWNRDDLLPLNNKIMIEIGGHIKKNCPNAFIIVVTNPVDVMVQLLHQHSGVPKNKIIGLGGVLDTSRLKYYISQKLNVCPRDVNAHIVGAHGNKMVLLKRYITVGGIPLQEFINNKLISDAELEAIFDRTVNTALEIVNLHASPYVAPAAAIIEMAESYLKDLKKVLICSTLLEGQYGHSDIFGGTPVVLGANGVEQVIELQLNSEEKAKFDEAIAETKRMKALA

[4] = inhibition of 3D7 malaria parasite growth – strain 3D7 (AID 2306);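 further: 0% = DMSO wells and 100% = chloroquine plus artemisinin control wells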; conditions: P. falciparum 3D7 erythrocytic growth, LDH absorbance, 72 h; at 2 µM; stronger effect = higher value
[5] = target: Calcium-dependent protein kinase 1 (Plasmodium falciparum (isolate 3D7)) (UniProt P62344); assay: PfCDPK1 kinase inhibitors, biochemical, TCAMS library (AID 1159585; cut-off not given, nearly all actives have IC50 up to about 0.98 µM;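 further: inhibitors leave more ATP so luminescence rises with inhibition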); conditions: recombinant PfCDPK1, Kinase-Glo ATP depletion luminescence
Calcium-dependent protein kinase 1 (Plasmodium falciparum (isolate 3D7)), sequence (P62344 whole entry, looked up): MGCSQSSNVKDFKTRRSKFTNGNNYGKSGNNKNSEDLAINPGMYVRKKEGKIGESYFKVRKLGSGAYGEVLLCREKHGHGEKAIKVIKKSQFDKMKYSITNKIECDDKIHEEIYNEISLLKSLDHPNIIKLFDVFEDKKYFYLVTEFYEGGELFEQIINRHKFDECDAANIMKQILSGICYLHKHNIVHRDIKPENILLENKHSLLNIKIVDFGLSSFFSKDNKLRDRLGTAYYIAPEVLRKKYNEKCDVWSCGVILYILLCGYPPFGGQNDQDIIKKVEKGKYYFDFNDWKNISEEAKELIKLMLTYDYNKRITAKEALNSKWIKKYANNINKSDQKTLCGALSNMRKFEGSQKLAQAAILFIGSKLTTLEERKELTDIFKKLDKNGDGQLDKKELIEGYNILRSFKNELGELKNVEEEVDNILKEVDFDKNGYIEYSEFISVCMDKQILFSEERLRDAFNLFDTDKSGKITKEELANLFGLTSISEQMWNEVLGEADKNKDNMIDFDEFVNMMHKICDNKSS

[6] = target: Plasmodium falciparum protein kinase 6 (PK6, PF3D7_1337100) (UniProt Q8IDW1); assay: PfPK6 kinase inhibitors, biochemical, TCAMS library (AID 1159586); conditions: recombinant PfPK6, Kinase-Glo ATP depletion luminescence
Plasmodium falciparum protein kinase 6 (PK6, PF3D7_1337100), sequence (Q8IDW1 1-305): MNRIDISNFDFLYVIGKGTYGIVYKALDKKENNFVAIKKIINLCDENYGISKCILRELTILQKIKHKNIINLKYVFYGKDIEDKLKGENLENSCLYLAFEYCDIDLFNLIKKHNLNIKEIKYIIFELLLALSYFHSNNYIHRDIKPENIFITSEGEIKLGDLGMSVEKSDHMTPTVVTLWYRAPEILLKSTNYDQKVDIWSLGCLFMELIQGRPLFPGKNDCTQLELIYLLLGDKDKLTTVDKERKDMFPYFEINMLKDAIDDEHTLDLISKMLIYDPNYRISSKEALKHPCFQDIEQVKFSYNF

[7] = target: Protein kinase 7 (PK7), Plasmodium falciparum 3D7 (PF3D7_0213400) (UniProt Q7YTF7); assay: inhibition of Plasmodium PK7 catalytic activity – biochemical, TCAMS antimalarial set, Kinase-Glo luminescence (AID 1159587); conditions: recombinant PfPK7, Kinase-Glo ATP depletion luminescence
Protein kinase 7 (PK7), Plasmodium falciparum 3D7 (PF3D7_0213400), sequence (Q7YTF7 1-343): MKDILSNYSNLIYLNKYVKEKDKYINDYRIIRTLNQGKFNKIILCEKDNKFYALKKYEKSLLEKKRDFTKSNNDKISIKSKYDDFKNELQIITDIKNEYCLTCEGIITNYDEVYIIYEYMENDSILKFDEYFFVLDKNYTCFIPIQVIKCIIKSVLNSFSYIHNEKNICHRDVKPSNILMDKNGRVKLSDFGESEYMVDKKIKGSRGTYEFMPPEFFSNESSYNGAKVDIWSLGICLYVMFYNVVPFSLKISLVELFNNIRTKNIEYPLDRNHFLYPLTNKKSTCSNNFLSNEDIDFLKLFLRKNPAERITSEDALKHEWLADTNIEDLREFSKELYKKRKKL

[8] = target: Calcium-dependent protein kinase 4 (Plasmodium falciparum (isolate 3D7)) (UniProt Q8IBS5); assay: PfCDPK4 kinase inhibitors, biochemical, TCAMS library (AID 1159588; cut-off not given, nearly all actives have IC50 up to about 0.91 µM); conditions: recombinant PfCDPK4, Kinase-Glo ATP depletion luminescence
Calcium-dependent protein kinase 4 (Plasmodium falciparum (isolate 3D7)), sequence (Q8IBS5 whole entry, looked up): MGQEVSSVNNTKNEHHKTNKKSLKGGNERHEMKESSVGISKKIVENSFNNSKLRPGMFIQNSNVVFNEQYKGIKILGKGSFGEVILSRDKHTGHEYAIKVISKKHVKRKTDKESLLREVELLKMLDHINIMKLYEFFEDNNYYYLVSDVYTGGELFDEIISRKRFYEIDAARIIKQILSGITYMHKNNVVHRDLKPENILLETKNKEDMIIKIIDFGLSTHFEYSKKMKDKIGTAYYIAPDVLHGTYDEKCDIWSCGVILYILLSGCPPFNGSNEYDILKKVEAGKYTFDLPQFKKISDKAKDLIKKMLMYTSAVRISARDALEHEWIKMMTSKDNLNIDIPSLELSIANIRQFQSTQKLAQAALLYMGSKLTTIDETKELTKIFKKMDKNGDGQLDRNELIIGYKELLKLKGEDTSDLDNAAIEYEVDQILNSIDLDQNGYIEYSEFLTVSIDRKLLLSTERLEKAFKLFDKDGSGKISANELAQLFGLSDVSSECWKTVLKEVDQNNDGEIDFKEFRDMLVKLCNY

N#Cc1ccc2c(c1)CN(CCCCNC(=O)c1ccc(-c3ccccc3)cc1)CC2
active: growth inhibition [4] 96%
inactive: growth inhibition [1] 10% | inhibition [2] -9% | inhibition [3] -1% | outcome [5] | outcome [6] | outcome [7] | outcome [8]

CCC(C)c1ccc(NC(=O)Nc2ccc(Cn3ncc(N4CCCNCC4)c(Cl)c3=O)cc2)cc1 (stereo not given)
active: growth inhibition [4] 83%
inactive: growth inhibition [1] 31% | inhibition [2] -6% | inhibition [3] -2% | outcome [5] | outcome [6] | outcome [7] | outcome [8]

COc1cccc(CNC[C@@H](O)[C@H](Cc2ccccc2)NC(=O)c2cc(NC(C)C)cc(N3CCCCS3(=O)=O)c2)c1
active: growth inhibition [1] 97% | growth inhibition [4] 89%
inactive: inhibition [2] 1% | inhibition [3] 1% | outcome [5] | outcome [6] | outcome [7] | outcome [8]

CC1CN=C(c2ccc(NC(=O)c3ccc(C(=O)Nc4ccc(C5=NCC(C)N5)cc4)cc3)cc2)N1 (stereo not given)
inactive: inhibition [2] 15% | inhibition [3] -7% | outcome [5] | outcome [6] | outcome [7] | outcome [8]
active: growth inhibition [1] 100% | growth inhibition [4] 99%

Cc1cc(N2C(N)=NC(N)=NC2(C)C)ccc1Cl
inactive: growth inhibition [1] -2% | inhibition [3] -5% | outcome [5] | outcome [6] | outcome [7] | outcome [8]
active: inhibition [2] 66% | growth inhibition [4] 95%

O=c1[nH]c2c(cc1CNC1CCCCC1)c(-c1ccc(F)cc1)nn2-c1ccccc1
inactive: inhibition [2] 8% | inhibition [3] 6% | outcome [5] | outcome [6] | outcome [7] | outcome [8]
active: growth inhibition [1] 88% | growth inhibition [4] 99%

COc1cc(NC(=O)N2CCc3cc(OC)c(OCCN4CCCCC4)cc32)cc(C(F)(F)F)c1
inactive: growth inhibition [1] 10% | inhibition [2] 9% | inhibition [3] -3% | outcome [5] | outcome [6] | outcome [7] | outcome [8]
active: growth inhibition [4] 93%

Cc1[nH]c(C)c(-c2ccc(Nc3ccc(C(F)(F)F)cn3)cc2)c(=O)c1Br
inactive: inhibition [2] 30% | inhibition [3] -2% | outcome [5] | outcome [6] | outcome [7] | outcome [8]
active: growth inhibition [1] 98% | growth inhibition [4] 99%

OC(CNCc1ccccc1Oc1ccccc1)c1cccc(C(F)(F)F)c1 (stereo not given)
active: growth inhibition [1] 98% | growth inhibition [4] 104%
inactive: inhibition [2] -1% | inhibition [3] 10% | outcome [5] | outcome [6] | outcome [7] | outcome [8]

CC(C)c1ccc(NC(=O)c2ccc(C(=O)NCC3CCN(CC4CCCCC4)CC3)cc2)cc1
inactive: growth inhibition [1] 18% | inhibition [2] 26% | inhibition [3] -3% | outcome [5] | outcome [6] | outcome [7] | outcome [8]
active: growth inhibition [4] 92%

CN(C)c1ccc(C=C2SC(=O)NC2=Nc2ccccc2)cc1
inactive: inhibition [2] 42% | inhibition [3] 6% | outcome [5] | outcome [6] | outcome [7] | outcome [8]
active: growth inhibition [1] 96% | growth inhibition [4] 97%

O=C(Nc1ccccc1Br)c1cn(-c2ccccc2)nc1-c1cccc([N+](=O)[O-])c1
active: growth inhibition [4] 92%
inactive: growth inhibition [1] 36% | inhibition [2] 7% | inhibition [3] -5% | outcome [5] | outcome [6] | outcome [7] | outcome [8]

Cc1cc(Nc2ccncc2)n2nc(C)c(-c3ccc(Cl)cc3)c2n1
active: growth inhibition [1] 99% | growth inhibition [4] 101%
inactive: inhibition [2] -9% | inhibition [3] 2% | outcome [5] | outcome [6] | outcome [7] | outcome [8]

O=C(Nc1ccc(C(=O)Nc2ccc(C3=NCCN3)cc2)cc1)Nc1ccc(C2=NCCN2)cc1
inactive: inhibition [2] -8% | inhibition [3] -7% | outcome [5] | outcome [6] | outcome [7] | outcome [8]
active: growth inhibition [1] 95% | growth inhibition [4] 94%

COC(=O)c1cc2cccc(NC[C@@H](C)NC[C@H](O)c3cccc(Cl)c3)c2[nH]1
inactive: inhibition [2] -8% | inhibition [3] -3% | outcome [5] | outcome [6] | outcome [7] | outcome [8]
active: growth inhibition [1] 99% | growth inhibition [4] 98%

CCCCCC(=O)NCC(NCCCNc1cc(=O)c2ccccc2[nH]1)c1cc(Br)cc(Br)c1 (stereo not given)
inactive: inhibition [2] -1% | inhibition [3] -8% | outcome [5] | outcome [6] | outcome [7] | outcome [8]
active: growth inhibition [1] 66% | growth inhibition [4] 96%

COc1ccc(CNCc2ccccc2)cc1-c1ccc(S(=O)(=O)NCCN2CCCC2)c(F)c1
inactive: growth inhibition [1] 42% | inhibition [2] 29% | inhibition [3] 5% | outcome [5] | outcome [6] | outcome [7] | outcome [8]
active: growth inhibition [4] 87%

Cc1cc(NC(=O)Nc2ccc(Oc3ccccc3)cc2)c2ccccc2n1
active: growth inhibition [4] 91%
inactive: growth inhibition [1] 28% | inhibition [2] 2% | inhibition [3] 4% | outcome [5] | outcome [6] | outcome [7] | outcome [8]

Cc1cnc(C(=O)Nc2cccc(-c3cccc(-c4nc5ccc(F)cc5[nH]4)c3)c2)cn1
inactive: growth inhibition [1] 24% | inhibition [2] 25% | inhibition [3] -1% | outcome [5] | outcome [6] | outcome [7] | outcome [8]
active: growth inhibition [4] 99%

O=C1C(C2CCC(c3ccc(Cl)cc3)CC2)=C2OCC3COC2(O3)c2ccccc21 (stereo not given)
inactive: inhibition [2] 7% | inhibition [3] -2% | outcome [5] | outcome [6] | outcome [7] | outcome [8]
active: growth inhibition [1] 97% | growth inhibition [4] 98%

CCN(c1ccc(F)cc1)S(=O)(=O)c1cc(Br)cc2c1N(C(=O)C1CC1)CC2
active: growth inhibition [1] 79% | growth inhibition [4] 88%
inactive: inhibition [2] -16% | inhibition [3] 7% | outcome [5] | outcome [6] | outcome [7] | outcome [8]

O=C(Nc1ccc(F)cc1F)NC1CCN(CCCCCNC(=O)[C@@H]2C[C@H]2c2ccc(Cl)c(Cl)c2)CC1
active: growth inhibition [4] 100%
inactive: growth inhibition [1] 32% | inhibition [2] 41% | inhibition [3] 1% | outcome [5] | outcome [6] | outcome [7] | outcome [8]

Cc1[nH]c(C)c(-c2ccc(OCc3ccccc3C(F)(F)F)nc2)c(=O)c1Br
active: growth inhibition [1] 97% | growth inhibition [4] 98%
inactive: inhibition [2] 35% | inhibition [3] -6% | outcome [5] | outcome [6] | outcome [7] | outcome [8]

COc1c(C2CCN(CCCCNC(=O)c3cc(-c4ccc(Cl)cc4)sc3C)CC2)ccc2c1CCCC2
active: growth inhibition [1] 65% | inhibition [2] 61% | growth inhibition [4] 101%
inactive: inhibition [3] 2% | outcome [5] | outcome [6] | outcome [7] | outcome [8]

CC[C@@]1(O)C(=O)OCc2c1cc1n(c2=O)Cc2c-1nc1cc3c(cc1c2CN1CCN(C)CC1)OCCO3
active: growth inhibition [1] 97% | inhibition [2] 79% | growth inhibition [4] 98%
inactive: inhibition [3] 1% | outcome [5] | outcome [6] | outcome [7] | outcome [8]

c1ccc(CCNCc2ccc(-c3ccc(CNc4ccc5ncccc5c4)cc3)cc2)cc1
active: growth inhibition [4] 96%
inactive: growth inhibition [1] 27% | inhibition [2] 36% | inhibition [3] -1% | outcome [5] | outcome [6] | outcome [7] | outcome [8]

O=C(Cn1c(=O)oc2ccccc21)N1CCC(n2c(=O)n(CCCN3CCOCC3)c3ccccc32)CC1
active: growth inhibition [1] 101% | growth inhibition [4] 99%
inactive: inhibition [2] 11% | inhibition [3] 5% | outcome [5] | outcome [6] | outcome [7] | outcome [8]

O=C(Nc1ccsc1)Nc1cccc(-c2ccc(-c3nc4ccc(C(F)(F)F)cc4[nH]3)cc2)c1
active: growth inhibition [4] 99%
inactive: growth inhibition [1] 36% | inhibition [2] 45% | inhibition [3] -2% | outcome [5] | outcome [6] | outcome [7] | outcome [8]

CCn1c(-c2nonc2N)nc2c(Cl)ncc(O[C@H](CCN)c3ccccc3F)c21
active: growth inhibition [1] 88% | growth inhibition [4] 96%
inactive: inhibition [2] 15% | inhibition [3] -2% | outcome [5] | outcome [6] | outcome [7] | outcome [8]

CC(C)CCN(Cc1cncn1Cc1cccc(C(F)(F)F)c1)C(=O)c1cncc(-c2ccccc2)c1
inactive: growth inhibition [1] 4% | inhibition [2] 15% | inhibition [3] -3% | outcome [5] | outcome [6] | outcome [7] | outcome [8]
active: growth inhibition [4] 100%

CC(C)CN(Cc1c(O)ccc2[nH]c(-c3ccc(F)cc3F)nc12)CC(C)C
inactive: inhibition [2] 11% | inhibition [3] -2% | outcome [5] | outcome [6] | outcome [7] | outcome [8]
active: growth inhibition [1] 92% | growth inhibition [4] 98%

CC(=O)c1cccc(NC(=O)N2CCCN(CCCCCNC(=O)/C=C/c3ccc(Cl)c(Cl)c3)CC2)c1
inactive: growth inhibition [1] 0% | inhibition [2] 13% | inhibition [3] -5% | outcome [5] | outcome [6] | outcome [7] | outcome [8]
active: growth inhibition [4] 93%

COc1ccc(C(=O)N2CCC3(CC2)C(=O)N(CC(=O)NC2CCCCC2)CN3c2ccccc2)c(OC)c1
inactive: inhibition [2] 4% | inhibition [3] 3% | outcome [5] | outcome [6] | outcome [7] | outcome [8]
active: growth inhibition [1] 99% | growth inhibition [4] 100%

COC(=O)c1cccc(CNCc2ccc(-c3ccc(-c4nc5c(C)cccc5[nH]4)s3)cc2)c1
active: growth inhibition [1] 64% | growth inhibition [4] 101%
inactive: inhibition [2] 3% | inhibition [3] 0% | outcome [5] | outcome [6] | outcome [7] | outcome [8]

O=C(Nc1ccc2ccccc2c1)N(CCCn1ccnc1)Cc1csc(-c2ccc(CNCc3ccccc3)cc2)n1
active: growth inhibition [1] 53% | growth inhibition [4] 99%
inactive: inhibition [2] 10% | inhibition [3] 0% | outcome [5] | outcome [6] | outcome [7] | outcome [8]

COc1ccccc1-c1[nH]c2ccccc2c1CN1CCC(c2c(C)cccc2C)CC1
active: growth inhibition [4] 96%
inactive: growth inhibition [1] 13% | inhibition [2] 49% | inhibition [3] 3% | outcome [5] | outcome [6] | outcome [7] | outcome [8]

CCCNCc1ccc(-c2ccc(CN(C(=O)c3nn(-c4ccccc4)nc3C)C3CCOCC3)cc2)nc1
active: growth inhibition [4] 98%
inactive: growth inhibition [1] -6% | inhibition [2] 14% | inhibition [3] 4% | outcome [5] | outcome [6] | outcome [7] | outcome [8]

O=C(NCCCCCN1CCC(c2c[nH]c3ccccc23)CC1)Nc1ccc(I)c(Cl)c1
inactive: growth inhibition [1] 5% | inhibition [3] 3% | outcome [5] | outcome [6] | outcome [7] | outcome [8]
active: inhibition [2] 88% | growth inhibition [4] 99%

Cc1ccoc1C(=O)Nc1cccc(-c2cccc(-c3nc4c(C)cccc4[nH]3)c2)c1
active: growth inhibition [1] 79% | growth inhibition [4] 101%
inactive: inhibition [2] 17% | inhibition [3] -3% | outcome [5] | outcome [6] | outcome [7] | outcome [8]

Cc1ccc(NC(=O)c2ccc(C(=O)NC3CCN(CC4CCCCC4)CC3)cc2)cc1
inactive: growth inhibition [1] 0% | inhibition [2] 36% | inhibition [3] -6% | outcome [5] | outcome [6] | outcome [7] | outcome [8]
active: growth inhibition [4] 93%
